{
  "source": "PubChem BioAssay (NCI)",
  "note": "Values joined by “and” are separate entries in the source; they are usually repeats but may differ in a detail not shown here. Equal values may be shown once. About 83,000 compounds went through this panel and 20% of them were active in at least one assay; those are over-represented in the sample as a whole.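 Plates (96-well) were seeded with cells, treated with compound at one concentration, and incubated for 48 hours before percent growth was determined.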 Unmarked numbers belong to inactive results. Active and inactive are the calls of the source. The calls were made as follows: active = growth percent below 10; inactive = the rest.",
  "data": [
    {"test_system": "MDA-MB-468 breast", "assay": "NCI-60 one-dose screen, 48 h (100 = growth as untreated, 0 = no growth, -100 = all killed)", "details": "10 µM unless noted", "values": [
      {"smiles": "c1ccc(-c2cn3c(ccc4ccccc43)n2)cc1", "growth": "30.6%"},
      {"smiles": "COc1ccc(-c2nnc(SCC(=O)Nc3ccc(C(=O)/C=C/c4ccc(Cl)cc4)cc3)n2-c2ccccc2)cc1", "growth": "97.9%"},
      {"smiles": "NC(Cc1ccccc1)C(=O)NC(Cc1ccccc1)C(=O)O", "note": "(centres undefined)", "growth": "102% and 92.8%"},
      {"smiles": "CC(=O)OC[C@]12CC[C@@H](C(=O)CBr)[C@@H]1[C@H]1CC[C@@H]3[C@@]4(C)CCCNC(C)(C)[C@@H]4CC[C@@]3(C)[C@]1(C)CC2", "growth": "-67.7% [100 µM] (active)"},
      {"smiles": "CCC(C)CC(N)O", "note": "(centres undefined)", "growth": "94.1%"},
      {"smiles": "CC(=O)c1sc(Nc2cccc(Nc3nc(C)c(C)s3)c2)nc1C", "growth": "55%"},
      {"smiles": "CN1Cn2c(ccc2C(F)(F)F)C(=O)CS1(=O)=O", "growth": "115%"},
      {"smiles": "CC1=C[C@H]2c3c(c(O)c(O)c4oc5c(C)cccc5c(=O)c34)[C@H](c3cc(O)c(O)c4oc5c(C)cccc5c(=O)c34)[C@H]2C(C)(C)C1", "growth": "21.6%"},
      {"smiles": "CC1=C(C)C(=O)C(Nc2ccc3c(c2)OCO3)=C(Br)C1=O", "growth": "36.3%"},
      {"smiles": "COc1ccc2c(c1)O/C(=C\\c1ccc([N+](=O)[O-])o1)C2=O", "growth": "-46.5% (active)"},
      {"smiles": "COc1ccc(-c2cnnn2-c2cc(OC)c3c(c2)OCO3)cc1", "growth": "40.9%"},
      {"smiles": "OCCCCCCNc1ncnc2cc(Cl)ccc12", "growth": "74.1%"},
      {"smiles": "O=[N+]([O-])c1ccccc1S(=O)c1ccccc1[N+](=O)[O-]", "growth": "40.1%"},
      {"smiles": "NC(N)=N/N=C/c1ccc([N+](=O)[O-])cc1", "growth": "85.5%"},
      {"smiles": "Fc1ccc(NCc2cn(-c3ccccc3)nc2-c2ccc(OCc3ccccc3)cc2)cc1Cl", "growth": "119%"},
      {"smiles": "CCO/C=N/C1=C(C#N)C(c2ccc(OC)cc2)c2sc3c(C)cccc3c2O1", "note": "(centres undefined)", "growth": "-13% (active)"},
      {"smiles": "COc1ccc(/C(C#N)=C/c2nc3c(N4CCOCC4)nc(Cl)nc3n2C)cc1OC", "growth": "-20.9% (active)"},
      {"smiles": "CC(=O)c1cc2c(N)c(C(=O)Nc3cccc(F)c3C)sc2nc1C", "growth": "54.2%"},
      {"smiles": "COc1ccc(Cc2nc(C#N)c(N3CCN(c4ccc(F)cc4)CC3)o2)cc1", "growth": "78%"},
      {"smiles": "CC(C)(C)OC(=O)N[C@@H](Cc1ccccc1)C(=O)N(Cc1ccccc1)C1(C(=O)NCc2ccccc2)CCN(Cc2ccccc2)CC1", "growth": "7.09% (active)"},
      {"smiles": "CCOC(=O)c1c(C=O)nc2ccccc2c1/C=C/c1ccc(Cl)cc1", "growth": "102%"},
      {"smiles": "CCCCN(CCCC)C(=O)[C@H](CC)[C@@H]1CC[C@@H](C)[C@@H]([C@H](C)[C@@H](O)[C@@H](C)C(=O)[C@H](CC)C2O[C@]3(C=C[C@@H](O)[C@]4(CC[C@@](C)([C@H]5CC[C@](O)(CC)[C@H](C)O5)O4)O3)[C@H](C)C[C@@H]2C)O1", "note": "(some centres undefined)", "growth": "-22.1% (active)"},
      {"smiles": "C[C@@H](Nc1c(C#N)cnc2ccc(-c3cnc(N)nc3)cc12)c1ccccc1", "growth": "-8.47% (active)"},
      {"smiles": "CCCCCN1C=C/C(=C\\C(=O)N(C)c2cccc3ccccc23)c2ccccc21", "growth": "70.9%"}
    ]}
  ]
}
